# Measured potencies and affinities stand elsewhere. Values without a mark were called inactive.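 Rule for the calls: active = cell killing whose fitted half-effect concentration is at most twice the top valid dose tested; inconclusive = flat curve with 30 to 70% killing, or a poor fit; inactive = effect in the rising direction, plus the rest.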
# Assay: A549 cell cytotoxicity, dose response, cytotoxicity control, ATP luminescence, cherry-pick, set 2 (AID 1053124);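 note: 0% = neutral control wells and -100% = mitoxantrone 10 µM positive control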
# Conditions: A549 viability, ATP luminescence (CellTiter-Glo), 72 h; series mostly up to 26 µM; activity change, negative = cytotoxicity: at the top concentration
row,Compound,"activity change, negative = cytotoxicity"
1,CC(C)CCN1C(=O)c2cccc3c(N)ccc(c23)C1=O,5.3%
2,C#CCOc1ccc(C2C(C#N)=C(N)Oc3cc(O)ccc32)cc1 (stereo not given),-2.97%
3,Cc1cc(-n2c(=O)c(C#N)cc3c(=O)n4ccccc4nc32)no1,-5.71%
4,Cc1c(O)ccc2cc(S(=O)(=O)c3ccccc3)c(=O)oc12,-11.6%
5,COc1ccc(S(=O)(=O)Cc2ccc(C(=O)N3CCN(Cc4ccccc4)CC3)o2)cc1,6.87%
6,COc1cc(/C=C(\C#N)C(=O)NC(C)C)cc(Cl)c1O,-7.73%
7,Cc1c(C=O)c2ccccn2c1C(=O)c1cccs1,3.67%
8,COc1ccc(C2C3=C(CCCC3=O)N(CC(=O)O)C3=C2C(=O)CCC3)cc1,-1.36%
9,CCN(CC)CCCNc1nc(C)cc(COC)c1C#N,-7.91%
10,NC(=O)c1cc([N+](=O)[O-])ccc1NCc1cccnc1,3.95%
11,Cc1cc(C)nc(SCC(=O)Nc2ccc(S(=O)(=O)Nc3onc(C)c3C)cc2)n1,2.09%
12,CC(C)C(=O)Nc1sc2c(c1C(N)=O)CCN(Cc1ccccc1)C2,-5.15%
13,CSc1ccc(Cn2c(C)c(C(=O)NCCC#N)sc2=O)cc1,2.6%
14,O=C(NS(=O)(=O)c1ccc(Cl)s1)c1ccccc1,-7.08%
15,CSc1ccc(Cl)c(C(=O)N2CCOc3ccccc32)c1,-2.35%
16,CCc1cccc(OC2OC(CO)C(O)C(O)C2NC(C)=O)c1 (stereo not given),2.08%
17,O=C(NCc1nnnn1-c1ccc(Cl)cc1)C1CC(=O)N(c2ccc(F)cc2)C1 (stereo not given),-5.9%
18,COc1ccc(CCN=C(N)NS(=O)(=O)c2ccc(F)cc2)cc1,-7.67%
19,COCCCOc1cc(NCc2ccccc2)c2ncn(C(C)C)c2c1,1.48%
20,COc1c(Cl)cc(-c2noc(C)c2C(=O)NCc2ccc3c(c2)OCO3)cc1Cl,0.255%

row,Compound,"activity change, negative = cytotoxicity"
1,CCN(c1ccccc1)S(=O)(=O)c1ccc(OC)c(NC(=O)CN(C)C)c1,-8.81%
2,CCOc1ccccc1N=c1oc2cc(O)ccc2cc1C(=O)NCC1CCCO1 (stereo not given),-11.2%
3,Cc1ccc(S(=O)(=O)Nc2ccc(Nc3ccccc3)cc2)cc1,-4.17%
4,CCC(Sc1nc(N)c(NC(=O)c2ccc(OC)cc2)c(=O)[nH]1)C(=O)O (stereo not given),-2.92%
5,CC(C)OCCCn1c(=N)c(C(N)=S)cc2c(=O)n3ccccc3nc21,-4.01%
6,CCOc1ccc2nc(NCCCNS(=O)(=O)c3ccc(F)cc3)c(C#N)cc2c1,7.23%
7,O=C(CCCn1c(=O)c2sccc2n(Cc2cc(=O)n3ccccc3n2)c1=O)NCc1ccco1,5.85%
8,O=C(O)c1ccc(-c2ccc(/C=C3\NC(=O)N(Cc4ccc(Cl)cc4)C3=O)o2)cc1,-1.62%
9,CCOCCCNc1nc2nc3ccc(C)cn3c(=O)c2cc1C(=O)NCC1CCCO1 (stereo not given),-15%
10,CCOC(=O)c1cc(-c2ccccc2)sc1NC(=O)CSc1nnc(N)s1,-6.09%
11,Cc1ccc2nc3c(cc(C(=O)NCc4ccccc4)c(=N)n3CCCn3ccnc3)c(=O)n2c1,-10.2%
12,CC(C)N1CCc2c(sc(NC(=O)Cc3ccccc3)c2C#N)C1,4.19%
13,Cc1oc(/N=C/c2ccc(O)cc2O)c(C#N)c1C,-4.85%
14,Cc1cccn2c(=O)c3cc(C#N)c(=NC(=O)c4cccs4)n(CC(C)C)c3nc12,-0.676%
15,O=c1oc2c(CN3CCCCC3)c(O)ccc2cc1-c1nc2ccccc2[nH]1,-7.2%
16,CC(=O)N=c1c(C#N)cc2c(=O)n3ccccc3nc2n1CCCOC(C)C,-4.8%
17,CCOC(=O)C1CCCN(CCCc2ccccc2)C1 (stereo not given),-3.61%
18,CCN(CC)CCN1C2=C(C(=O)CC(C)(C)C2)C(c2cccc(F)c2)C2=C1CC(C)(C)CC2=O,-12.3%
19,Cc1ccc(OCC(=O)NNc2c3ccccc3nc3ccccc23)cc1,4.66% [at 12 µM]
20,CC/C(C)=N\Nc1nc(-c2cc3cc(OC)ccc3oc2=O)cs1,-4.33%

# Source: PubChem BioAssay AID1053124 (Broad Institute, 2014)
